Source: paper PMC5540273 (PLoS ONE, 2017)

Legend:
Conditions in all cases: concentration: 1 μM, replicates: in singlicate; n = 1
PIK3CG = tested on: PIK3CG
PIK4CB = tested on: T1, PIK4CB
T1 construct: gene PI4KB

PIKFYVE = tested on: PIKFYVE
PIM1 = tested on: PIM1
PIM2 = tested on: PIM2
PIM3 = tested on: PIM3
PIP5K1A = tested on: PIP5K1A
PIP5K1C = tested on: PIP5K1C
PIP5K2B = tested on: PIP5K2B
PIP5K2C = tested on: T2, PIP5K2C
T2 construct: gene PIP4K2C
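Note: KINOMEscan kinase panel screen.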

SMILES	%Inh (PIK3CG) [%]	%Inh (PIK4CB) [%]	%Inh (PIKFYVE) [%]	%Inh (PIM1) [%]	%Inh (PIM2) [%]	%Inh (PIM3) [%]	%Inh (PIP5K1A) [%]	%Inh (PIP5K1C) [%]	%Inh (PIP5K2B) [%]	%Inh (PIP5K2C) [%]
FC(F)(F)c1ccc(-c2ncn(CCCN3CCOCC3)c2-c2ccncc2)cc1 [SB-217780]	34	0	0	15	0	13	0	36	0	27
Cn1c(=O)c(F)c(Nc2ccc(I)cc2F)c2c(=O)n(OC[C@H](O)CO)cnc21	0	0	6	5	13	0	11	22	9	12
CCC(=O)c1c(-c2ccccc2)c2cc(Cl)ccc2c(=O)n1Cc1ccc(C(=O)O)cc1	0	0	0	0	0	0	18	15	0	16
O=C(NCCNc1ccnc(Nc2ccc(F)cc2)n1)Nc1ccc2c(c1)OCO2 [GSK1379882]	10	17	8	21	0	11	7	66	0	24
CCCNC(=O)Nc1ccc(Oc2ncnc3ccn(C)c23)cc1	12	0	0	0	5	0	0	17	47	27
CCn1c(-c2ccoc2)nc2cnccc21 [SB-733887]	0	20	3	0	0	36	11	0	0	32
CC(C)(C)c1ccc(C(=O)Nc2cn3cc(-c4ccccc4)ccc3n2)cc1	0	0	27	30	0	19	0	32	6	54
Nc1n[nH]c2nnc(-c3ccccc3)c(-c3ccccc3)c12 [GW554060]	0	0	12	0	0	0	11	47	14	14
Cc1ccc(Oc2ccc(Nc3ncnc4cc[nH]c34)cc2C)cn1	7	42	1	41	7	36	7	0	0	0
COc1cc2ncn(-c3cc(OCc4ccncc4Br)c(C(N)=O)s3)c2cc1OC [GW854278]	55	23	17	0	0	2	0	86	41	81
Cc1nnc(-c2ccc3ncn(-c4ccc(S(C)=O)cc4)c3c2)o1 (centres unmarked)	0	0	19	4	1	11	0	18	5	55
Cl.NS(=O)(=O)c1cccc(Nc2cc(-c3ccc(F)cc3)n[nH]2)c1 [GW824645]	0	26	0	0	8	0	3	59	0	0
O=C1NC(=O)C(c2ccccc2)=C1Nc1cccc(O)c1 [SB-390534]	5	22	0	0	0	0	5	0	13	0
Cc1c(Cn2c(C)nn3c(=O)cc(N4CCO[C@H](C)C4)nc23)cccc1C(F)(F)F [GSK2373690]	21	0	0	0	0	0	0	13	12	9
COc1cc2nccc(Nc3ccc(OCc4ccc(NC(C)=O)cc4)cc3)c2cc1OC.Cl [GW440135]	7	4	0	8	0	0	15	32	22	25
COc1cc(Nc2ccnc3ccc(C(F)(F)F)cc23)cc(OC)c1OC [GW577382]	0	0	0	2	0	0	0	54	10	50
COc1cccc(-n2cnc3c(N)ncnc32)c1 [SKF-97416]	44	41	41	20	14	24	2	13	0	0
Cl.c1ccc(Cn2cnc3cc(Nc4ncnc5ccccc45)ccc32)cc1 [GW272142]	0	0	6	0	0	0	0	38	0	17
Cc1ccc(-c2ccc3c(ccc4sc5c(c43)NC[C@@H](C)N=C5N(C)C)n2)cn1	0	0	42	0	0	0	0	0	0	0
O=C(Nc1n[nH]c2nc(-c3ccccc3)c(Cl)cc12)C1CC1 [SB-734909]	45	2	0	0	3	1	8	38	13	14
COc1cc(Nc2nccc(N3CCC(NC(=O)C4COc5ccccc5O4)C3)n2)cc(OC)c1OC (centres unmarked) [GSK1379761]	0	0	21	0	0	0	51	0	6	89
CN(C)c1cc(-c2ccc3c(N)n[nH]c3c2)nc(N)n1 [GSK2219329]	0	0	0	14	0	0	0	19	0	0
CCS(=O)(=O)c1ccc(OC)c(Nc2ncc(-c3ccc(F)cc3)o2)c1.Cl [GW591947]	0	0	0	0	0	0	0	23	3	2

SMILES	%Inh (PIK3CG) [%]	%Inh (PIK4CB) [%]	%Inh (PIKFYVE) [%]	%Inh (PIM1) [%]	%Inh (PIM2) [%]	%Inh (PIM3) [%]	%Inh (PIP5K1A) [%]	%Inh (PIP5K1C) [%]	%Inh (PIP5K2B) [%]	%Inh (PIP5K2C) [%]
COC(=O)c1c(-c2ccccc2)c2cc(Br)ccc2c(=O)n1Cc1ccc(S(C)(=O)=O)cc1	1	5	0	9	14	9	19	0	23	0
CCC(=O)c1c(-c2ccccc2)c2cc(Cl)ccc2c(=O)n1Cc1cc(S(C)(=O)=O)n(CC(N)=O)n1	0	0	17	18	2	9	0	33	8	19
COc1cccc(C2=C(N(C)c3ccccc3)C(=O)NC2=O)c1 [SB-334865]	0	0	2	0	0	0	0	70	6	30
CCS(=O)c1ccc(-c2coc3ccc(-c4nnc(C)o4)cc23)cc1 (centres unmarked)	0	19	3	6	27	11	0	13	0	93
CCn1c(-c2nonc2N)nc2ccccc21 [SB-693162/GW549034]	0	29	0	0	0	8	23	8	0	0
CCC(=O)c1c(-c2ccccc2)c2cc(Cl)ccc2c(=O)n1Cc1cc(S(C)(=O)=O)n(CCC(C)(C)O)n1	17	0	0	15	2	16	0	0	20	0
CCCC(=O)Nc1n[nH]c2ncc(-c3cccc4ccccc34)cc12 [SB-642057]	10	39	0	10	0	2	0	34	0	13
CN1C(=O)C(Nc2ccccc2)=C(c2ccccc2)C1=O [SB-300079]	10	0	9	0	0	0	42	23	0	20
CCc1nc(-c2cccc(C)c2)c(-c2ccncc2)s1	0	0	39	17	0	29	0	36	19	25
COc1cc2ncn(-c3cc(OCc4ccc(S(C)(=O)=O)cc4)c(C(N)=O)s3)c2cc1OC [GW869979]	26	18	14	0	0	0	0	39	16	0
CCc1ccc(-c2ccc3c(c2)-c2nn(C)cc2S(=O)(=O)N3C)cc1	0	0	16	0	12	0	0	35	0	9
COc1ccc(-c2cc3c(C)nc(N)nc3n([C@H]3CC[C@H](O)CC3)c2=O)cn1	100	93.9	45	5	0	6	2	0	2	38
Cc1cc(Nc2nc(-c3cccc(C)n3)nc3ccccc23)ccn1 [GW872411]	0	0	53	0	0	0	2	0	0	0
CCC(=O)c1c(-c2ccccc2)c2cc(Cl)ccc2c(=O)n1Cc1cc(S(C)(=O)=O)n(CC(F)F)n1	0	0	0	0	0	0	2	9	0	0
COc1ccc(CNC(=O)NC2CCN(c3ccnc(Nc4ccc(F)cc4)n3)C2)cc1 (centres unmarked) [GSK1379706]	7	17	0	12	0	0	44	63	20	54
O=c1cc(N2CCOCC2)nc2n(Cc3ccc(F)c(Cl)c3)ccn12 [GSK2297099]	23	20	0	11	0	19	0	0	0	0
CCC(=O)c1c(-c2ccccc2)c2cc(Cl)ccc2c(=O)n1Cc1cc(C(=O)NC2CC2)n(C)n1	0	0	25	0	0	11	0	0	32	12
COC(=O)c1c(-c2ccccc2)c2cc(Br)ccc2c(=O)n1Cc1ccc(NC(=O)CCC(=O)O)cc1	7	0	5	4	24	3	4	0	35	0
COc1ccc(Nc2nccc(N3CCC(NS(=O)(=O)c4ccc(NC(C)=O)cc4)C3)n2)cc1 (centres unmarked) [GSK1379729]	11	14	11	0	0	0	0	49	9	62
Nc1n[nH]c2ncc(-c3ccccc3)cc12 [SB-517081]	0	0	0	12	0	0	0	38	9	23
COc1cc(OC)cc(-c2cc3cnc(N)nc3nc2NC(=O)NC(C)(C)C)c1	5	0	44	0	0	0	37	0	0	0
Cc1nnc(-c2ccc(C)c(-c3ccc(C(=O)O)cc3)c2)o1 [GW608005]	0	0	0	18	0	0	0	6	0	0
COc1ccc(-n2cnc3c(N)ncnc32)cc1 [SKF-97236]	51	23	0	19	0	0	0	33	6	6

SMILES	%Inh (PIK3CG) [%]	%Inh (PIK4CB) [%]	%Inh (PIKFYVE) [%]	%Inh (PIM1) [%]	%Inh (PIM2) [%]	%Inh (PIM3) [%]	%Inh (PIP5K1A) [%]	%Inh (PIP5K1C) [%]	%Inh (PIP5K2B) [%]	%Inh (PIP5K2C) [%]
O=C(NCc1cccs1)c1cc(C(=O)c2c(Cl)cccc2Cl)c[nH]1 [GW823670]	0	0	0	5	0	0	34	0	4	0
COc1cc2ncn(-c3cc(OCc4ccncc4)c(C(N)=O)s3)c2cc1OC [GSK336313]	12	0	0	0	0	0	0	30	22	0
COc1ccc(-c2coc3ccc(-c4nnc(SCc5cccc(C#N)c5)o4)cc23)cc1	0	29	0	12	20	17	0	0	4	9
COc1ccc(-c2cc3c(C)nc(N)nc3n([C@H]3CC[C@H](OCCO)CC3)c2=O)cn1		96.1	11	0	44	0	0	1	2	9
Nc1ncnc2c1ncn2-c1cccc2ccccc12 [SKF-97184]	3	0	40	0	32	0	0	11	0	0
O=C(Nc1n[nH]c2cc(-c3ccccc3F)ccc12)C1CC1 [SB-733371]	6	0	10	0	0	0	32	0	24	0
COc1cc2nccc(Nc3cccc(Oc4ccccc4)c3)c2cc1OC.Cl [GW284543]	0	0	29	0	0	0	0	48	18	8
Nc1nc(-c2ccccc2F)c(-c2ccnc3ccccc23)s1 [GW560459]	0	0	0	0	0	3	13	46	4	59
Nc1ncnc2c1ncn2-c1cccc(F)c1 [SKF-97560]	14	14	17	1	18	0	6	0	9	0
OCCCNc1nccc(-c2c(-c3cccc(C(F)(F)F)c3)nn3cc(C(F)(F)F)ccc23)n1 [GW630813]	0	0	0	9	0	0	30	66	2	38
Cc1ccccc1COc1cc(-n2cnc3cc(Cl)ccc32)sc1C(N)=O [GW813349]	24	0	0	2	18	0	24	37	0	24
COc1cc(Nc2nccc(N3CCC(NC(=O)C(C)c4ccc(Cl)cc4)C3)n2)cc(OC)c1OC (centres unmarked) [GSK1379757]	2	0	0	0	0	0	42	35	3	79
Cc1cccc(-c2cc(-c3c[nH]nc3-c3ccccn3)ccn2)c1 [GW679395]	0	0	0	20	0	0	35	54	0	39
O=C(Nc1ccc2c(c1)OCO2)NC1CCN(c2ccnc(NCc3ccc(F)cc3)n2)CC1 [GSK1379859]	0	2	0	8	0	0	0	19	2	0
Cc1nc(N(C)[C@H]2CN(C(=O)CC#N)CC[C@H]2C)c2cc[nH]c2n1	0	0	2	0	0	0	0	0	0	0
COC(=O)c1c(-c2ccccc2)c2cc(C)ccc2c(=O)n1Cc1ccccc1	0	0	0	2	0	0	13	20	5	1
Cc1nn2c(=O)cc(N3CCOCC3)nc2n1Cc1cccc(Cl)c1Cl [GSK2342769]	69	0	62	0	0	0	0	12	5	1
Nc1ncnc2c1ncn2-c1ccc(Cl)cc1 [AH2635]	47	0	0	0	0	0	17	57	10	23
CN1C(=O)C(Nc2cc(Cl)c(O)c(Cl)c2)=C(c2ccc(Cl)cc2)C1=O [SB-404321]	10	36	24	0	0	0	0	27	0	30
Nc1nc(N)c2nc(-c3ccccc3)[nH]c2n1 [SKF-12778]	8	19	12	0	5	0	0	47	8	35
Cc1cccc(-c2nc(Nc3ccc4c(cnn4C)c3)c3ccccc3n2)n1 [GW876731]	0	26	91.5	8	1	21	0	0	0	0
Fc1cccc(CSc2nnc(-c3ccc4c(c3)CCO4)o2)c1	10	2	7	13	18	9	13	5	34	0
COc1cccc(C2=C(Nc3cccc(C(=O)O)c3)C(=O)NC2=O)c1 [SB-390770]	5	0	0	0	0	0	5	56	4	23
